Hits are enriched below; roughly 21% of the tested compounds scored in any of these assays.
DT40 TDP1 no CPT = qHTS for Inhibitors of human tyrosyl-DNA phosphodiesterase 1 (TDP1): qHTS in cells in absence of CPT. DT40 Tdp1-/- hTDP1 cells, no CPT, ATP luminescence, 48 h. Potency, µM (top dose mostly 46.2 µM), inactives show top-dose activity change, negative = growth inhibition, usual class: inhibitors. 420,000 compounds, 15% hits. AID 686978, 2013; further: potency means the concentration at half of the fitted maximal effect; on the % scale 0 is the no-effect control and ±100 the full control effect; nearly all actives have a fitted effect of over 55% in size
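Readout: luminescence from CellTiter-Glo after 30 min in the dark at RT. Cells: DT40 Tdp1-/- with stable hTDP1, 400/well. Exposure: compounds alone, ≥48 hr, 37 °C.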
DT40 TDP1 CPT = growth inhibition of DT40 Tdp1-/-;hTDP1 cells with camptothecin (screen for TDP1 inhibitors). 420,000 compounds, 12% hits. Potency, µM (titrated, usually from 46.2 µM), without a hit: top-dose activity change, negative = growth inhibition, actives largely listed as inhibitors. chicken DT40 Tdp1-/-;hTDP1 cells + 20 nM CPT, ATP luminescence, 48 h; further: potency means the concentration at half of the fitted maximal effect; on the % scale 0 is the no-effect control and ±100 the full control effect; nearly all actives have a fitted effect of over 55% in size
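Chicken DT40 Tdp1-/- cells stably complemented with human TDP1 were seeded at 400 cells/well in medium containing 20 nM camptothecin, exposed to pin-transferred compounds, and grown at 37 °C for at least 48 hr. Viability was read as ATP luminescence.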
DRD3 antagonist = blocks the human D3 dopamine receptor | D3R cells, DiscoveRx beta-arrestin luminescence, antagonist mode; active compounds read low | AID 652054 | max response, negative = inhibition, % | 360,000 compounds, 2.5% hits; in the data active means max response below about -50%; inconclusive means no clear call, values can overlap the other calls; further: on the % scale 0 is the no-effect control and ±100 the full control effect
Target sequence (P35462 whole entry, looked up): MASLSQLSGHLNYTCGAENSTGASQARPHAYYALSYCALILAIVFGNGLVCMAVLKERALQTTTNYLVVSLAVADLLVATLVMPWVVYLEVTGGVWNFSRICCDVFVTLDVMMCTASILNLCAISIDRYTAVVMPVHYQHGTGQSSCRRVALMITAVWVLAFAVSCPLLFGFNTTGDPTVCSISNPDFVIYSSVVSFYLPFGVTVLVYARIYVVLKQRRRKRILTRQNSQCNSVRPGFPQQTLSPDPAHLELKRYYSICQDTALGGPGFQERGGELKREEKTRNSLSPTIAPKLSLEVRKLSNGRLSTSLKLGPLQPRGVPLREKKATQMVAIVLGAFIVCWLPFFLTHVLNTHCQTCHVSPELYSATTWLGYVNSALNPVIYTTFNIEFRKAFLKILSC
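Cells plated overnight at 1500 cells/well, then exposed to library compounds with dopamine controls for 90 minutes at 37 degrees C. DiscoveRx reagent added for 30–60 minutes at room temperature; luminescence read, quantitative HTS format.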
D3 ag = agonists of human D3 dopamine receptor. P35462. D3R DiscoveRx beta-arrestin cells, luminescence, 90 min. max activation, %. 410,000 compounds, 0.58% hits; in the data active means max activation above about 30%; further: 0% is about no effect
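Agonist-mode cell screen: cells plated at 1500/well and incubated overnight at 37 °C, then exposed to library compounds for 90 min at 37 °C. Detection reagent was added for 30–60 min at room temperature, and luminescence was read.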
IL1B secr inh = blocks inflammasome-driven IL-1 beta release | THP-1 LPS/ATP IL-1B secretion, AlphaLISA, 16 h; active compounds read low | 360,000 compounds, 4.7% hits | activity change, % at 57.5 µM; in the data active means activity change below about -50%; inconclusive means mostly about -30% to -49%; further: on the % scale 0 is the no-effect control and ±100 the full control effect
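Secreted IL-1B measured by AlphaLISA bead assay after 16 h compound exposure of THP-1 cells; compounds (final up to 57.5 uM) added 1 h before LPS (250 ng/mL) and ATP (1.25 mM) stimulation; lower signal means less secretion.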
ClpP mod = qHTS Assay for Activators of ClpP; ATP-dependent Clp protease proteolytic subunit (Bacillus subtilis (strain 168)), P80244; purified B. subtilis ClpP, FRET peptide cleavage, 20 min; Potency, µM (doses to about 57.5 µM), for inactives: at the highest dose activity change, negative = active; AID 651965, 2013; 340,000 compounds, 1.9% hits; active means well fitted falling curve with a large enough effect; inconclusive means small, poorly fitted or top-dose-only effect; inactive means no such curve, though single readings can be large or run the other way; further: potency means the concentration at half of the fitted maximal effect; the source files actives as falling curves though it sought activators and does not explain the sign; nearly all actives have a fitted effect of over 65% in size
Target sequence (P80244 whole entry, looked up): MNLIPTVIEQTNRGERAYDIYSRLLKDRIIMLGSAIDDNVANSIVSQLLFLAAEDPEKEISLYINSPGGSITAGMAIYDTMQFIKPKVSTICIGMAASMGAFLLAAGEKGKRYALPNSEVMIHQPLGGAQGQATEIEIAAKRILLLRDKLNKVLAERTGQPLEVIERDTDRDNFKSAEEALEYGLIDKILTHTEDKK
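ClpP 10 microg/mL final, pH 8 Tris/KCl buffer with BSA, glycerol, Tween-20; compound pinned in; FRET-FV substrate; RT 20 min; Ex320/Em430; ΔFRET vs ADEP 5.8 microM, DMSO, no enzyme.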
An asterisk follows results filed as active; i = inactive; ? = inconclusive; nt = no result given; [ ] = another dose, or the depositor's remark. Unless noted, the call rests on the fitted dose curve; in most records, active means well fitted inhibition curve with a large enough effect; inconclusive means small, poorly fitted or top-dose-only effect; inactive means flat fitted curve, though single readings scatter.

SMILES | DT40 TDP1 no CPT | DT40 TDP1 CPT | DRD3 antagonist | D3 ag | IL1B secr inh | ClpP mod
CCOC(=O)c1c(C)[nH]c(N=Nc2cccc(C)c2)c1C | -24.6% | ? | -19.3 | -3.6 | -5.2 | -0.9%
Cc1cccc(CNc2ncc(-c3cccc([N+](=O)[O-])c3)n2C)c1 | 16.4µM* | ? | -9.0 | -3.4 | -26.6 | 0.9%
CCOC(=O)CCNC(C)C1COc2ccccc2O1 (configuration not stated) | -17.4% | ? | -26.7 | -3.9 | -5.6 | 6.31µM*
CCOC(=O)C1CCN(C(=O)C2(NC(=O)Nc3ccc(F)cc3F)CCCCC2)CC1 | -9.1% | 5.4% | 4.5 | -2.3 | -127.8* | nt
CC(C)c1ccc(NC(=O)C2CCN(C(=O)c3ccc(F)cc3)CC2)cc1 | 8.2µM* | ? | nt | 7.8 | nt | 2.3%
CC1CCCN(c2ccc(C(=O)OCC(=O)N3c4ccccc4Sc4ccccc43)cc2[N+](=O)[O-])C1 (configuration not stated) | 23.1µM* | 18.4µM* | 0.0 | 4.3 | -11.2 | 1.3%
Cc1ccnc2ccc3ccccc3c12 | ? | ? | nt | nt | nt | 4.6%
O=C(O)CCn1cnc2onc(-c3ccccc3Cl)c2c1=O | -9.6% | 14.6% | nt | -4.5 | nt | -3.7%
C(=C\c1ccnc2ccccc12)/c1ccc(N2CCOCC2)cc1 | 1.26µM* | 1.78µM* | nt | nt | nt | 1.1%
CCN1C(=O)C(CC(=O)Nc2cccc(C(C)=O)c2)S/C1=N\c1ccccn1 (configuration not stated) | ? | ? | -7.1 | -2.0 | -3.3 | -4.8%
CC1(C)CC(=O)C=C(c2ccc(COC(=O)/C=C/c3ccccc3)cc2)C1=O | 20.6µM* | ? | -6.1 | -4.4 | 17.9 | -0.7%
O=c1c2oc3ccccc3c2ncn1Cc1ccc(Cl)cc1 | 4.8% | 37.1% | 2.2 | 2.3 | 18.6 | nt
O=C(CN1C(=O)C2CC=CCC2C1=O)Nc1nnc(C2CC2)s1 (configuration not stated) | 0.3% | -6.7% | 40.4 | -2.7 | 54.4 | 0.7%
CCC(=O)NC(NC(=S)Nc1ccccc1Br)C(Cl)(Cl)Cl (configuration not stated) | -28.5% | 5.4% | 5.8 | 8.7 | 10.5 | -0.3%
C=CCn1cc(/C=C/c2cc[n+](C)cc2)c2ccccc21 | 0.581µM* | 0.731µM* | -10.3 | -2.0 | -12.2 | -0.5%
CCOCC(=O)Nc1ccc(-c2cn3cccnc3n2)cc1 | -27.2% | 14.6µM* | -26.8 | 0.1 | 24.7 | -33.1%
COc1ccc(C2c3c(n(C)c4ccccc34)C(=O)N2CC(=O)Nc2ccc(C)cc2Cl)cc1 (configuration not stated) | ? | ? | nt | -5.5 | nt | 31.6µM*
Cc1cc(Nc2sc(C(=O)c3ccc(F)cc3)c(N)c2C(=O)Nc2ccc(F)cc2)ccc1Cl | 3.66µM* | 11.6µM* | nt | 2.3 | nt | -0.5%
CCc1cc(CNC(=O)CC2C(=O)NCCN2Cc2ccc(-c3ccccc3)cc2)on1 (configuration not stated) | ? | -13.9% | -1.0 | -1.9 | 11.3 | -8.7%
CN(C)CCCNC(=O)C[C@H]1C[C@H](C(=O)N2CCCCC2)[C@@]2(C)c3[nH]c4ccc(Cl)cc4c3CCN2C1=O | ? | ? | 6.4 | -44.2 | -11.8 | -1.0%
Cc1ccc(S(=O)(=O)Nc2cccc3c2O[C@H](CN(C)Cc2ccccc2)[C@@H](C)CN([C@H](C)CO)C3=O)cc1 | 16.4µM* | ? | -11.7 | -24.3 | -6.8 | 1.7%
CCc1nc2ccc(C(=O)Nc3ccc(Cl)c(Cl)c3)cn2c1N(C)Cc1ccc(OC)cc1 | ? | 16.4µM* | 6.6 | 4.7 | -61.5* | -11.1%
CCC(Cc1ccccc1)NC(=O)CN1C(=O)COc2ccc(S(=O)(=O)N3CCCCCC3)cc21 (configuration not stated) | ? | ? | nt | -9.8 | nt | -0.9%
CCOC(=O)C1CCN(c2ccc(-c3cccs3)nn2)CC1 | ? | ? | 10.3 | 11.2 | 37.5 | nt
COc1ccc(C(=O)C2CCCN(Cc3cccn3-c3ccccn3)C2)cc1F (configuration not stated) | 14.6µM* | 16.4µM* | -0.7 | -1.5 | -52.2* | nt
SMILES | DT40 TDP1 no CPT | DT40 TDP1 CPT | DRD3 antagonist | D3 ag | IL1B secr inh | ClpP mod
CCC(=O)c1ccc(OCC(O)CNC(C)c2ccccc2)cc1 (configuration not stated) | ? | ? | 0.6 | -5.9 | 2.9 | -2.1%
CC(C)OC(=O)c1cn(-c2ccccc2)nc1-c1ccco1 | ? | ? | -16.6 | -2.9 | -89.8* | 0.6%
COC(=O)[C@@H]1C[C@@H]2CC[C@@H](O)C[C@@H]2N1Cc1ccc(N2CCN(C)CC2)cc1 | 1.0% | -19.4% | 0.0 | 9.0 | 35.2 | 0.6%
CC(=O)c1c(O)cc(=O)n(-c2ccccc2)c1-c1ccc(C)cc1 | -5.8% | -8.4% | -23.6 | -0.9 | 7.7 | -2.2%
COc1ccc(-n2nc([N+](=O)[O-])c(=NCCc3ccccc3)n2O)cc1 | ? | 16.4µM* | 9.5 | -8.5 | -6.6 | 0.6%
Fc1ccc(Nc2c(-c3c[nH]c4ccccc34)nc3ccccn23)cc1 | 20.6µM* | 16.4µM* | nt | -4.0 | nt | 3.9%
CC(C)CC(NC(=O)C(CC(C)C)NC(=O)C(Cc1ccc(OCc2ccccc2)cc1)NC(=O)OC(C)(C)C)C(N)=O (configuration not stated) | ? | ? | -21.2 | -0.6 | -8.7 | nt
Cc1cccc(-c2cc3nc(C)c(C)c(NCCCn4ccnc4)n3n2)c1 | 14.6µM* | ? | 21.2 | -2.5 | nt | nt
O=C1CN(C(=S)NC(=O)c2ccccc2[N+](=O)[O-])CCN1 | 20.6% | -3.1% | -21.4 | 4.4 | 30.2 | -2.5%
CCCc1cc(C(=O)NNC(=S)NC2CCCCC2)cs1 | ? | ? | ? | -18.2 | -9.2 | -0.3%
C=C(C)C(=O)Oc1ccc(N=Nc2ccc(C)cc2)ccc1=O | 2.91µM* | 10.3µM* | -2.1 | 0.1 | ? | -1.2%
Cc1ccc(C(=O)CC2(O)C(=O)N(Cc3ccccc3)c3ccccc32)c(C)c1 (configuration not stated) | ? | 23.1µM* | nt | 3.1 | nt | -0.8%
CCOC(=O)C1=NOC2(C1)C(=O)Nc1ccc(OC(F)(F)F)cc12 (configuration not stated) | 16.4µM* | ? | -87.2* | -1.6 | -11.2 | 3.5%
O=C(NN=Cc1cccc([N+](=O)[O-])c1)c1cc(-c2cccnc2)nc2ccccc12 | ? | ? | 2.2 | 0.4 | 12.4 | 0.0%

Screening data: PubChem, National Center for Advancing Translational Sciences (NCATS)
